# Test results taken from the supplement of paper PMC11402862.
# What was measured:
# Assay in all cases: luciferase reporter transactivation, fold of solvent control; higher = stronger receptor activation
# Details in all cases: HEK293T, exposure time: 24 h
# CAR LBD (GAL4 fusion) = system: CAR LBD (GAL4 fusion)
# Summary of the method: (§1)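 HEK293T cells were seeded at 2 × 10^4 cells/well in 96-well plates in DMEM with 10% FBS at 37 °C and 5% CO2, then transiently transfected using TransIT-LT1 with a GAL4 fusion of one human nuclear receptor ligand-binding domain, a GAL4-(UAS)5-TK firefly luciferase reporter and a Renilla luciferase plasmid. Compound was applied for 24 h at 1 to 500 µM in DMEM containing 0.5% DMSO. Transactivation is given as the firefly-to-Renilla luciferase ratio relative to the solvent control, averaged across biological replicates.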
# [1] = system: LXRalpha LBD (GAL4 fusion)
# Summary of the method: as §1
# [2] = system: PPARdelta LBD (GAL4 fusion)
# Summary of the method: as §1
# PXR LBD (GAL4 fusion) = PXR LBD (GAL4 fusion) (UniProt O75469)
# Chain of PXR LBD (GAL4 fusion) (O75469 whole entry, looked up, the tested form may be a part): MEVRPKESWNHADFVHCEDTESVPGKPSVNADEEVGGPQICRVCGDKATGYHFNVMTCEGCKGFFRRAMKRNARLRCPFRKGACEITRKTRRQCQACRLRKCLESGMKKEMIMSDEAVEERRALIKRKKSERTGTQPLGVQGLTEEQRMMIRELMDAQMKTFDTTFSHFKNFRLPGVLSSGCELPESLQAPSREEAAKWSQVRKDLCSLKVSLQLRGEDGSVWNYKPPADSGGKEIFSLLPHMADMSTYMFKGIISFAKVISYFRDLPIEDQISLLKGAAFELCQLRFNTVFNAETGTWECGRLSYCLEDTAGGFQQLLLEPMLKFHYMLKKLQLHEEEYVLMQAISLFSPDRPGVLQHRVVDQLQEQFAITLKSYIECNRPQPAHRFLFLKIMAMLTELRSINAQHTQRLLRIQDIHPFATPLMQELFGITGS
# Summary of the method: as §1
# RARalpha (GAL4 fusion) = system: RARalpha (GAL4 fusion)
# Summary of the method: as §1
compound,measurement,setting,value
NS(=O)(=O)C(F)(F)C(F)(F)C(F)(F)C(F)(F)C(F)(F)C(F)(F)C(F)(F)C(F)(F)F [perfluorooctane sulfonamide],luciferase reporter transactivation,CAR LBD (GAL4 fusion); concentration: 1 µM,1.08
same,luciferase reporter transactivation,CAR LBD (GAL4 fusion); concentration: 2.5 µM,1.29
same,luciferase reporter transactivation,CAR LBD (GAL4 fusion); concentration: 5 µM,1.18
same,luciferase reporter transactivation,CAR LBD (GAL4 fusion); concentration: 10 µM,1.06
same,luciferase reporter transactivation,CAR LBD (GAL4 fusion); concentration: 100 µM,0.995
same,luciferase reporter transactivation,[1]; concentration: 1 µM,1.05
same,luciferase reporter transactivation,[1]; concentration: 2.5 µM,0.997
same,luciferase reporter transactivation,[1]; concentration: 5 µM,1.08
same,luciferase reporter transactivation,[1]; concentration: 10 µM,1.03
same,luciferase reporter transactivation,[1]; concentration: 100 µM,1.09
same,luciferase reporter transactivation,[2]; concentration: 1 µM,1.15
same,luciferase reporter transactivation,[2]; concentration: 2.5 µM,1.03
same,luciferase reporter transactivation,[2]; concentration: 5 µM,0.974
same,luciferase reporter transactivation,[2]; concentration: 10 µM,0.826
same,luciferase reporter transactivation,[2]; concentration: 100 µM,0.935
same,luciferase reporter transactivation,PXR LBD (GAL4 fusion); concentration: 1 µM,0.779
same,luciferase reporter transactivation,PXR LBD (GAL4 fusion); concentration: 2.5 µM,0.819
same,luciferase reporter transactivation,PXR LBD (GAL4 fusion); concentration: 5 µM,0.699
same,luciferase reporter transactivation,PXR LBD (GAL4 fusion); concentration: 10 µM,0.703
same,luciferase reporter transactivation,PXR LBD (GAL4 fusion); concentration: 100 µM,0.74
same,luciferase reporter transactivation,RARalpha (GAL4 fusion); concentration: 1 µM,1.02
same,luciferase reporter transactivation,RARalpha (GAL4 fusion); concentration: 2.5 µM,0.969
same,luciferase reporter transactivation,RARalpha (GAL4 fusion); concentration: 5 µM,1.32
same,luciferase reporter transactivation,RARalpha (GAL4 fusion); concentration: 10 µM,1.47
same,luciferase reporter transactivation,RARalpha (GAL4 fusion); concentration: 100 µM,1.71
O=C(O)C(F)(F)C(F)(F)F [perfluoropropanoic acid],luciferase reporter transactivation,CAR LBD (GAL4 fusion); concentration: 1 µM,0.94
same,luciferase reporter transactivation,CAR LBD (GAL4 fusion); concentration: 5 µM,0.855
same,luciferase reporter transactivation,CAR LBD (GAL4 fusion); concentration: 10 µM,0.923
same,luciferase reporter transactivation,CAR LBD (GAL4 fusion); concentration: 25 µM,0.983
same,luciferase reporter transactivation,CAR LBD (GAL4 fusion); concentration: 50 µM,1.12
same,luciferase reporter transactivation,CAR LBD (GAL4 fusion); concentration: 100 µM,1.11
same,luciferase reporter transactivation,CAR LBD (GAL4 fusion); concentration: 250 µM,1.15
same,luciferase reporter transactivation,CAR LBD (GAL4 fusion); concentration: 500 µM,1.31
same,luciferase reporter transactivation,[1]; concentration: 1 µM,0.9
same,luciferase reporter transactivation,[1]; concentration: 5 µM,0.907
same,luciferase reporter transactivation,[1]; concentration: 10 µM,0.949
same,luciferase reporter transactivation,[1]; concentration: 25 µM,0.933
same,luciferase reporter transactivation,[1]; concentration: 50 µM,1
same,luciferase reporter transactivation,[1]; concentration: 100 µM,0.953
same,luciferase reporter transactivation,[1]; concentration: 250 µM,0.94
same,luciferase reporter transactivation,[1]; concentration: 500 µM,0.97
same,luciferase reporter transactivation,[2]; concentration: 1 µM,0.959
same,luciferase reporter transactivation,[2]; concentration: 5 µM,1.14
same,luciferase reporter transactivation,[2]; concentration: 10 µM,1.27
same,luciferase reporter transactivation,[2]; concentration: 25 µM,1.2
same,luciferase reporter transactivation,[2]; concentration: 50 µM,1.26
same,luciferase reporter transactivation,[2]; concentration: 100 µM,1.21
same,luciferase reporter transactivation,[2]; concentration: 250 µM,1.22
same,luciferase reporter transactivation,[2]; concentration: 500 µM,1.31
same,luciferase reporter transactivation,PXR LBD (GAL4 fusion); concentration: 1 µM,0.362
same,luciferase reporter transactivation,PXR LBD (GAL4 fusion); concentration: 5 µM,0.532
same,luciferase reporter transactivation,PXR LBD (GAL4 fusion); concentration: 10 µM,0.495
same,luciferase reporter transactivation,PXR LBD (GAL4 fusion); concentration: 25 µM,0.632
same,luciferase reporter transactivation,PXR LBD (GAL4 fusion); concentration: 50 µM,0.626
same,luciferase reporter transactivation,PXR LBD (GAL4 fusion); concentration: 100 µM,0.695
same,luciferase reporter transactivation,PXR LBD (GAL4 fusion); concentration: 250 µM,0.601
same,luciferase reporter transactivation,PXR LBD (GAL4 fusion); concentration: 500 µM,0.727
same,luciferase reporter transactivation,RARalpha (GAL4 fusion); concentration: 1 µM,0.332
same,luciferase reporter transactivation,RARalpha (GAL4 fusion); concentration: 5 µM,0.321
same,luciferase reporter transactivation,RARalpha (GAL4 fusion); concentration: 10 µM,0.367
same,luciferase reporter transactivation,RARalpha (GAL4 fusion); concentration: 25 µM,0.387
same,luciferase reporter transactivation,RARalpha (GAL4 fusion); concentration: 50 µM,0.632
same,luciferase reporter transactivation,RARalpha (GAL4 fusion); concentration: 100 µM,0.652
same,luciferase reporter transactivation,RARalpha (GAL4 fusion); concentration: 250 µM,0.977
same,luciferase reporter transactivation,RARalpha (GAL4 fusion); concentration: 500 µM,0.946
